The entries come from a sample that favours hits as a whole.
TSHR ag: TSH receptor (human) agonism; Potency, µM (titrated, usually from 57.1 µM), for the others: at the highest dose activation, hits mostly activators; HEK293-CNG-TSHR cells (CNG channel as cAMP sensor), membrane potential dye, cAMP; hit rate 0.48% among 73,000; P16473; AID 926; active means well fitted activation curve with a large enough effect in the main read-out, with a control signal flat, not every such curve was filed as active; inconclusive means small, poorly fitted or top-dose-only effect, or a change in a side signal; inactive means no such curve, though single readings can be large or run the other way; % of control where 0% means no effect;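 further: the control signal comes from parental cells without the receptor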
Target sequence (P16473 whole entry, looked up): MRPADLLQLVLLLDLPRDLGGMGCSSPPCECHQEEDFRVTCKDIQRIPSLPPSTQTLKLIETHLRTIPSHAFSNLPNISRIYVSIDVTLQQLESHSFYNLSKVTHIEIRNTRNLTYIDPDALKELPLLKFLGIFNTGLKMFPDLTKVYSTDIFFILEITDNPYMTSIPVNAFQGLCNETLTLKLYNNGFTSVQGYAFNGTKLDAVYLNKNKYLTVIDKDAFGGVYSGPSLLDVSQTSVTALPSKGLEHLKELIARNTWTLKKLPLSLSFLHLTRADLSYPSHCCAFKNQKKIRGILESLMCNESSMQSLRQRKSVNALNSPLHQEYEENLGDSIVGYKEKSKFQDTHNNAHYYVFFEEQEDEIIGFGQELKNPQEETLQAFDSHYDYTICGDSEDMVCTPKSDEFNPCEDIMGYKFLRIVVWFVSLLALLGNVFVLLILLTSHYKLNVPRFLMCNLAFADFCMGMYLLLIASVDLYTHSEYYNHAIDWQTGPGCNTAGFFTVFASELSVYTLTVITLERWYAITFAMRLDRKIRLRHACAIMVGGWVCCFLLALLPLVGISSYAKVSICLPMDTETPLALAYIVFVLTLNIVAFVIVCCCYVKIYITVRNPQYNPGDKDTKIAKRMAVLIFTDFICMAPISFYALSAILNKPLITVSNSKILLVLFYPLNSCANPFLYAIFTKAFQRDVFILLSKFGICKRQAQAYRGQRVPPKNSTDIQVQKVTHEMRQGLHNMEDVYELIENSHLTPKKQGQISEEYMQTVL
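HEK 293 cells stably expressing TSHR and a cAMP-gated CNG channel; parental CNG-only cells as counterscreen. Cells preloaded 60 min with membrane potential dye plus 100 uM RO 20-1724, then compound 30 min; fluorescence read at 590 nm.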
Peg3 imprint: genomic imprint erasure induction | mouse ES Peg3-LacZ reporter, beta-gal luminescence, 40 h | Potency, µM (titrated, usually from 60.7 µM), for inactives: top-dose activity change, positive = activation, hits mostly activators | hit rate 0.02% among 110,000
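Imprint erasure is scored as LacZ activity from the silenced maternal Peg3 allele in feeder-free female ES cells cultured 40 h with LIF. Luminescence is normalized to in-plate negative controls and fitted to the Hill equation.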
HEK293 cAMP ctrl: counter-screen for TSHR agonists: cAMP increase in parental HEK293; parental HEK293 CNG cAMP sensor, membrane potential fluorescence; Potency, µM (top dose mostly 57.1 µM), inactives show top-dose activation, most hits filed as activators; hit rate 2.5% among 73,000; AID 938; further: % of control where 0% means no effect; nearly all actives have a fitted effect of over 55% in size
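Counterscreen for endogenous-receptor signalling: CNG-channel HEK 293 cells report cAMP rise by membrane depolarization. After 60 min dye equilibration with 100 uM RO 20-1724, compounds incubated 30 min before bottom-read fluorescence at 590 nm.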
Active calls of the source: *; ? = inconclusive; / = no result shown; [ ] = dose if it differs, or a comment. Unless noted, the call rests on the fitted dose curve; in most records, active means well fitted activation curve with a large enough effect; inconclusive means small, poorly fitted or top-dose-only effect; inactive means no such curve, though single readings can be large or run the other way. Potency means the concentration at half of the fitted maximal effect.

SMILES | TSHR ag | Peg3 imprint | HEK293 cAMP ctrl
Cc1nc(N2CCN(C(=O)c3ccco3)CC2)c2c3c(sc2n1)CCC3 | / | -6.5% | 28.8%
COCC(=O)N1CCC[C@@]2(CCN(Cc3nccs3)C2)C1 | -0.9% | / | -1.0%
Cc1nn(CC(=O)NCc2cccc(F)c2)c(=O)c2c(C)n(-c3ccc(Cl)cc3)nc12 | / | -5.1%[10.9 µM] | /
COC(=O)[C@@]1(Cc2ccccc2)[C@H]2c3cc(C(=O)N4CCCC4)n(Cc4cccc5ccccc45)c3C[C@H]2CN1C(=O)c1ccccc1 | ? | -18.0% | 1.58µM*
C=CCNC(=O)C1CCN(S(=O)(=O)c2ccccc2)CC1 | -0.6% | -7.4% | 6.0%
CC(C)(C)c1ccc(CN(Cc2ccco2)c2cnc(S(C)(=O)=O)nc2C(=O)Nc2ccc(F)cc2)cc1 | / | 5.4%[10.9 µM] | /
CCCCC[C@H](O)/C=C/[C@H]1[C@H](O)CC(=O)[C@@H]1C/C=C\CCCC(=O)O | ? | -18.5% | 0.01µM*
CCCC/C=C/C(NC(=O)C(C)(C)C)c1ccccc1 (centres undefined) | ? | -17.2% | 25.1µM*
CCN(CC)S(=O)(=O)c1ccc(NC2CCCc3ccccc32)nc1 (centres undefined) | ? | -9.1% | 25.1µM*
CCCS(=O)(=O)c1nc(S(=O)(=O)c2ccc(C)cc2)c(N(C)Cc2ccccc2)s1 | / | -4.6%[10.9 µM] | /
Cc1cc(C)c(C(=O)Nc2ccccc2)c(SCC(=O)Nc2ccc(Br)cc2C)n1 | / | -8.7%[10.9 µM] | /
CN(C)c1nc(N)c(C(=O)N=C(N)N)nc1Cl | ? | -14.0% | 25.1µM*
Cc1cc(C)c(NC(=O)C(C)n2nc(C)c3sc4ccccc4c3c2=O)c(C)c1 (centres undefined) | / | 12.4%[10.9 µM] | /
C1CCN(c2nc3nonc3nc2N2CCCCC2)CC1 | ? | -9.3% | ?
O=C(c1ccccc1F)N1CCN(c2ccccc2F)CC1 | -2.6% | 2.6% | 1.7%
Clc1ccccc1CSc1nnc(-c2cccnc2)n1Cc1ccco1 | / | -9.5% | 10.4%
CCN(CC)C(c1ccc(C)cc1)c1nnnn1C1CCCCC1 (centres undefined) | ? | -14.6% | 15.8µM*
COc1ccc(CNC(=O)COC(=O)c2ccc3c(c2)OCCO3)cc1 | 6.8% | -5.2% | 16.5%
CCOc1ccc(NC(=O)Cn2cc(C(=O)c3ccc(OC)cc3)c(=O)c3cc4c(cc32)OCO4)cc1 | / | -9.0%[10.9 µM] | /
CCOc1ccc(C2C=C(c3ccc(C)cc3)Nc3nnnn32)cc1 (centres undefined) | 19.9% | -7.7% | 18.4%
COC(=O)[C@@]1(Cc2ccc(F)cc2)[C@H]2c3cc(C(=O)N4CCCC4)n(Cc4cc(F)cc5c4OCOC5)c3C[C@H]2CN1C(=O)c1ccccc1 | ? | -10.3% | ?
CO[C@@H]1/C=C\O[C@]2(C)Oc3c(C)c(O)c4c(O)c(c(/C=N\N5CCN(C)CC5)c(O)c4c3C2=O)NC(=O)/C(C)=C\C=C/[C@H](C)[C@H](O)[C@H](C)[C@H](O)[C@H](C)[C@H](OC(C)=O)[C@@H]1C | -9.8% | / | -7.9%
CCC/C=C(\CCC)C(NC(=O)c1ccccc1)c1ccc(C(=O)OC)cc1 (centres undefined) | ? | -15.6% | 3.16µM*
COc1ccc(OC2C=CC(C#Cc3ccccc3)OC2CO)cc1 (centres undefined) | -2.3%[11.4 µM] | / | 13.3%[11.4 µM]
CCCCC=O | ? | -6.3% | -30.1%
SMILES | TSHR ag | Peg3 imprint | HEK293 cAMP ctrl
CCN(CC)C(c1ccc(F)cc1)c1nnnn1C1CCCCC1 (centres undefined) | 7.1% | -10.3% | 16.7%
COc1cccc(/C=N/n2cnnc2)c1OCc1ccccc1 | 21.7% | -7.6% | 23.3%
O=c1c(/C=N/O)c(Nc2ccccc2)nc2ccccn12 | 11.2% | -5.7% | 10.8%
CCc1cccc(C)c1NC(=O)Cn1ccn(Cc2ccc(Cl)cc2)c(=O)c1=O | / | -10.0%[10.9 µM] | /
Cc1nonc1NC(=O)CSc1nnc(-c2ccoc2C)n1C | 2.9% | -25.5% | 10.0%
CCOC(=O)N1CCc2c(sc(NCc3cccc(F)c3)c2C(=O)Nc2ccc(OCC)cc2)C1 | / | 12.9%[10.9 µM] | /
Cc1cc(C)nc(SCc2nnc(SCC(=O)Nc3cc(C(F)(F)F)ccc3Cl)o2)n1 | ? | -1.0% | ?
CC(C)CSc1nnc(-c2ccccc2)c(-c2ccccc2)n1 | / | -15.7%[10.9 µM] | /
CCC[C@@H]1C[C@@]1(CCC)C(NC(=O)OCc1ccccc1)c1ccc(-c2ccccc2)cc1 (some centres undefined) | -10.6% | -2.0% | 8.4%
Cc1cccn2c(=O)c(/C=N/O)c(N3CCCCC3)nc12 | ? | -14.0% | 15.8µM*
CC(=O)Nc1c(C)nn(-c2ccccc2)c1N1CCC(C(=O)NCc2cccc(Cl)c2)CC1 | / | -5.9%[10.9 µM] | /
Cc1occc1C(=O)N1CCN(C(c2ccccc2)c2ccccc2)CC1 | 31.6µM* | -20.5% | 19.2%
CCC(C(=O)Nc1cc(C)nn1-c1nc(C)cc(C)n1)c1ccccc1 (centres undefined) | ? | -13.6% | 15.8µM*
COCCNS(=O)(=O)c1ccc(OCC(=O)OC)c(Cl)c1 | 20µM* | 1.9% | 9.8%

Bioassay records from PubChem.
